# Target: ALX3 (Homo sapiens, UniProt O95076 139-225, L168V)
# Assay: PBM; 200 nM protein, PBS
# Conditions: dsDNA, one strand shown
# Chain of ALX3 (Homo sapiens, UniProt O95076 139-225, L168V) (O95076 139-225 L168V): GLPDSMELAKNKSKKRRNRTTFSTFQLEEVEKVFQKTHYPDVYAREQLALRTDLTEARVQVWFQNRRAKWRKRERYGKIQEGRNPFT
row,Sequence,binding signal
1,AGCCACGG,"7.72 upbm affinity estimate (log intensity, higher = more binding, comparable within an allelic series)"
2,CCGGCAGG,"7.78 upbm affinity estimate (log intensity, higher = more binding, comparable within an allelic series)"
3,CCGGACGG,"7.73 upbm affinity estimate (log intensity, higher = more binding, comparable within an allelic series)"
4,CCCCCTTC,"7.27 upbm affinity estimate (log intensity, higher = more binding, comparable within an allelic series)"

# Target: MSX2 (Homo sapiens, UniProt P35548 130-214, F161Y)
# Assay: PBM; 200 nM protein, PBS
# Conditions: dsDNA, one strand shown
# Chain of MSX2 (P35548 130-214 F161Y): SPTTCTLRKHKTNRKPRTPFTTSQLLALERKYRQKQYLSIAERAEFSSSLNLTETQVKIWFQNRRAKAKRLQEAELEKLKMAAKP
row,Sequence,binding signal
1,TAATTTGA,"13 upbm affinity estimate (log intensity, higher = more binding, comparable within an allelic series)"
2,CGCGCGCG,"9.52 upbm affinity estimate (log intensity, higher = more binding, comparable within an allelic series)"
3,CCCCCCAG,"9.5 upbm affinity estimate (log intensity, higher = more binding, comparable within an allelic series)"
4,GCCCGGAC,"9.5 upbm affinity estimate (log intensity, higher = more binding, comparable within an allelic series)"

# Target: T1, PAX4 (Homo sapiens, UniProt O43316 9-242, R227W)
# T1 sequence: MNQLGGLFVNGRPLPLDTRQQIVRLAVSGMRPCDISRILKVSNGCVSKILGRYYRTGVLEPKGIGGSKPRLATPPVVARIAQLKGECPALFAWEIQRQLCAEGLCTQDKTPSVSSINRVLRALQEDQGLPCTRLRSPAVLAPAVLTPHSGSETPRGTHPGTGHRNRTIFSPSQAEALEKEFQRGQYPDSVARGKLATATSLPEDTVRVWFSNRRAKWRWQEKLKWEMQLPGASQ
# Assay: PBM; 200 nM protein, PBS
# Conditions: dsDNA, one strand shown
row,Sequence,binding signal
1,TAATTTGA,"10.9 upbm affinity estimate (log intensity, higher = more binding, comparable within an allelic series)"
2,GCACCACC,"9.35 upbm affinity estimate (log intensity, higher = more binding, comparable within an allelic series)"
3,CCCTGGTC,"9.21 upbm affinity estimate (log intensity, higher = more binding, comparable within an allelic series)"

# Target: HOXA2 (Homo sapiens, UniProt O43364 129-215, Y150S)
# Assay: PBM; 200 nM protein, PBS
# Conditions: dsDNA, one strand shown
# Chain of HOXA2 (Homo sapiens, UniProt O43364 129-215, Y150S) (O43364 129-215 Y150S): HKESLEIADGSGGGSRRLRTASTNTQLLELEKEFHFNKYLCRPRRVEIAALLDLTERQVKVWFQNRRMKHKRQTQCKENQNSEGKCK
row,Sequence,binding signal
1,ATGAATGA,"10.9 upbm affinity estimate (log intensity, higher = more binding, comparable within an allelic series)"
2,CAGGCTTC,"10.4 upbm affinity estimate (log intensity, higher = more binding, comparable within an allelic series)"
3,CAGGAAGG,"10.4 upbm affinity estimate (log intensity, higher = more binding, comparable within an allelic series)"
4,CCCCCCAG,"10.1 upbm affinity estimate (log intensity, higher = more binding, comparable within an allelic series)"
5,GCCCCGAC,"10.5 upbm affinity estimate (log intensity, higher = more binding, comparable within an allelic series)"

# Target: ALX1 (Homo sapiens, UniProt Q15699 118-204)
# Assay: PBM; 200 nM protein, PBS
# Conditions: dsDNA, one strand shown
# Chain of ALX1 (Q15699 118-204): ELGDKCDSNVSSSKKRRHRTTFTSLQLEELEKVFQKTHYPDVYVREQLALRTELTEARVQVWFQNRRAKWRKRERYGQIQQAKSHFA
row,Sequence,binding signal
1,CCGAGAGG,"6.34 upbm affinity estimate (log intensity, higher = more binding, comparable within an allelic series)"
2,CAGCCTCC,"6.39 upbm affinity estimate (log intensity, higher = more binding, comparable within an allelic series)"
3,CCGGACGG,"6.67 upbm affinity estimate (log intensity, higher = more binding, comparable within an allelic series)"

# Target: HOXA4 (Homo sapiens, UniProt Q00056 201-287, W262F)
# Assay: PBM; 200 nM protein, PBS
# Conditions: dsDNA, one strand shown
# Chain of HOXA4 (Q00056 201-287 W262F): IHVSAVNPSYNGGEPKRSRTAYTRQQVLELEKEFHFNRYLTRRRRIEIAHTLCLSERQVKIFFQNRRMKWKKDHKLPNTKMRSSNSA
row,Sequence,binding signal
1,AGCCCGAG,"9.85 upbm affinity estimate (log intensity, higher = more binding, comparable within an allelic series)"
2,CCGAGAGG,"9.74 upbm affinity estimate (log intensity, higher = more binding, comparable within an allelic series)"
3,GCCTCCCA,"9.77 upbm affinity estimate (log intensity, higher = more binding, comparable within an allelic series)"
4,CCCGACGC,"9.96 upbm affinity estimate (log intensity, higher = more binding, comparable within an allelic series)"
5,TAATTTGA,"10.8 upbm affinity estimate (log intensity, higher = more binding, comparable within an allelic series)"
6,CCCTCTCG,"9.89 upbm affinity estimate (log intensity, higher = more binding, comparable within an allelic series)"
7,GCGGACCC,"9.89 upbm affinity estimate (log intensity, higher = more binding, comparable within an allelic series)"
8,GGGGGAAC,"9.64 upbm affinity estimate (log intensity, higher = more binding, comparable within an allelic series)"
9,GATCCCCC,"9.82 upbm affinity estimate (log intensity, higher = more binding, comparable within an allelic series)"
10,GCCAAGCC,"9.89 upbm affinity estimate (log intensity, higher = more binding, comparable within an allelic series)"
11,ACCTTCGC,"10.1 upbm affinity estimate (log intensity, higher = more binding, comparable within an allelic series)"
12,CAGGCTTC,"9.89 upbm affinity estimate (log intensity, higher = more binding, comparable within an allelic series)"
13,CAGGAAGG,"9.73 upbm affinity estimate (log intensity, higher = more binding, comparable within an allelic series)"
14,CGCGCGCG,"10.1 upbm affinity estimate (log intensity, higher = more binding, comparable within an allelic series)"
15,GCACCACC,"9.79 upbm affinity estimate (log intensity, higher = more binding, comparable within an allelic series)"
16,CCCCACGG,"9.88 upbm affinity estimate (log intensity, higher = more binding, comparable within an allelic series)"

row,Sequence,binding signal
1,CAGCCTCC,"9.71 upbm affinity estimate (log intensity, higher = more binding, comparable within an allelic series)"
2,CCCCCCAG,"9.4 upbm affinity estimate (log intensity, higher = more binding, comparable within an allelic series)"
3,AGCCACGG,"9.91 upbm affinity estimate (log intensity, higher = more binding, comparable within an allelic series)"
4,GACCCTCC,"9.9 upbm affinity estimate (log intensity, higher = more binding, comparable within an allelic series)"
5,GCCGGCCC,"9.8 upbm affinity estimate (log intensity, higher = more binding, comparable within an allelic series)"
6,GCCCGGAC,"9.88 upbm affinity estimate (log intensity, higher = more binding, comparable within an allelic series)"
7,CCCCAGGC,"9.76 upbm affinity estimate (log intensity, higher = more binding, comparable within an allelic series)"
8,CCGGCAGG,"9.96 upbm affinity estimate (log intensity, higher = more binding, comparable within an allelic series)"
9,CCCTGGTC,"9.7 upbm affinity estimate (log intensity, higher = more binding, comparable within an allelic series)"
10,CCCGAGGG,"9.77 upbm affinity estimate (log intensity, higher = more binding, comparable within an allelic series)"
11,CCGAAGGC,"9.89 upbm affinity estimate (log intensity, higher = more binding, comparable within an allelic series)"
12,CCGGACGG,"9.82 upbm affinity estimate (log intensity, higher = more binding, comparable within an allelic series)"
13,CCCCCTTC,"9.31 upbm affinity estimate (log intensity, higher = more binding, comparable within an allelic series)"
14,CCCGAAGG,"9.93 upbm affinity estimate (log intensity, higher = more binding, comparable within an allelic series)"
15,GAGGTTGC,"9.89 upbm affinity estimate (log intensity, higher = more binding, comparable within an allelic series)"
16,GCCCCGAC,"10.1 upbm affinity estimate (log intensity, higher = more binding, comparable within an allelic series)"

# Target: ALX3 (Homo sapiens, UniProt O95076 139-225, N203S)
# Assay: PBM; 200 nM protein, PBS
# Conditions: dsDNA, one strand shown
# Chain of ALX3 (Homo sapiens, UniProt O95076 139-225, N203S) (O95076 139-225 N203S): as the sequence (O95076 139-225 L168V) above, with V30L, N65S counted along it
row,Sequence,binding signal
1,CAGCCTCC,"7.61 upbm affinity estimate (log intensity, higher = more binding, comparable within an allelic series)"
2,AGCCACGG,"7.74 upbm affinity estimate (log intensity, higher = more binding, comparable within an allelic series)"
3,CCGGCAGG,"7.86 upbm affinity estimate (log intensity, higher = more binding, comparable within an allelic series)"
4,CCGGACGG,"7.72 upbm affinity estimate (log intensity, higher = more binding, comparable within an allelic series)"
5,CCCCCTTC,"7.33 upbm affinity estimate (log intensity, higher = more binding, comparable within an allelic series)"

# Target: PRRX1 (Homo sapiens, UniProt P54821 80-166)
# Assay: PBM; 200 nM protein, PBS
# Conditions: dsDNA, one strand shown
# Chain of PRRX1 (P54821 80-166): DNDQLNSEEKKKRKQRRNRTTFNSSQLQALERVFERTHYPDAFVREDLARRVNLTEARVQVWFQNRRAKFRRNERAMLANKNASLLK
row,Sequence,binding signal
1,TAATTTGA,"13.2 upbm affinity estimate (log intensity, higher = more binding, comparable within an allelic series)"
2,GGGGGAAC,"9.62 upbm affinity estimate (log intensity, higher = more binding, comparable within an allelic series)"
3,CAGGCTTC,"9.5 upbm affinity estimate (log intensity, higher = more binding, comparable within an allelic series)"
4,CAGGAAGG,"8.96 upbm affinity estimate (log intensity, higher = more binding, comparable within an allelic series)"
5,CCCCCCAG,"9.37 upbm affinity estimate (log intensity, higher = more binding, comparable within an allelic series)"
6,CCCCAGGC,"9.25 upbm affinity estimate (log intensity, higher = more binding, comparable within an allelic series)"
7,GAGGTTGC,"8.94 upbm affinity estimate (log intensity, higher = more binding, comparable within an allelic series)"
8,GCCCCGAC,"9.52 upbm affinity estimate (log intensity, higher = more binding, comparable within an allelic series)"

# Target: HOXA2 (Homo sapiens, UniProt O43364 129-215)
# Assay: PBM; 200 nM protein, PBS
# Conditions: dsDNA, one strand shown
# Chain of HOXA2 (Homo sapiens, UniProt O43364 129-215) (O43364 129-215): as the sequence (O43364 129-215 Y150S) above, with S22Y counted along it
row,Sequence,binding signal
1,ATGAATGA,"9.56 upbm affinity estimate (log intensity, higher = more binding, comparable within an allelic series)"
2,CAGGCTTC,"7.25 upbm affinity estimate (log intensity, higher = more binding, comparable within an allelic series)"
3,CAGGAAGG,"7.14 upbm affinity estimate (log intensity, higher = more binding, comparable within an allelic series)"
4,CCCCCCAG,"6.91 upbm affinity estimate (log intensity, higher = more binding, comparable within an allelic series)"
5,GCCCCGAC,"7.3 upbm affinity estimate (log intensity, higher = more binding, comparable within an allelic series)"

# Target: HOXB6 (Homo sapiens, UniProt P17509 132-218)
# Assay: PBM; 200 nM protein, PBS
# Conditions: dsDNA, one strand shown
# Chain of HOXB6 (P17509 132-218): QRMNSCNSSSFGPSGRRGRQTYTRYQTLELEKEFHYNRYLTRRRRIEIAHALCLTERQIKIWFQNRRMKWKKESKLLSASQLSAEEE
row,Sequence,binding signal
1,CAGCCTCC,"8.88 upbm affinity estimate (log intensity, higher = more binding, comparable within an allelic series)"
2,GCCGGCCC,"8.94 upbm affinity estimate (log intensity, higher = more binding, comparable within an allelic series)"
3,GCCCGGAC,"8.94 upbm affinity estimate (log intensity, higher = more binding, comparable within an allelic series)"
4,CCGGACGG,"9.05 upbm affinity estimate (log intensity, higher = more binding, comparable within an allelic series)"
